An excerpt weighted towards active compounds, which were near 3.1% of everything screened.
BoNT-F LC inh: BoNT/F light chain protease inhibitors, primary screen, biochemical, flow cytometry, MLPCN library. Botulinum neurotoxin type F light chain protease (Clostridium botulinum). Multiplex microsphere protease cleavage assay. inhibition, % at 10 µM. actives 0.22% (n = 360,000). AID 588497, 2011; in the data active = inhibition above about 35%, passing the limit was not always enough; inconclusive = no clear call, values can overlap the other calls; note: plate controls were buffer without enzyme for full effect and enzyme alone for no effect
PriA SSB inh: inhibitors of Klebsiella pneumoniae PriA binding to SSB C-terminal tail, primary screen, biochemical, AlphaScreen. AID 1272365, 2023. PriA–SSB C-terminal tail interaction (Klebsiella pneumoniae). actives 0.6% (n = 430,000). inhibition, % at 33 µM. AlphaScreen SSBct-PriA binding, biotinylated peptide; in the data active = inhibition mostly above about 37%, no sharp cut-off; inactive = mostly below about 20%;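 note: plate controls were negative control peptide for no effect and reference peptide for full effect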
Bead autofluor: compound fluorescence in toxin protease inhibitor counterscreen | compound autofluorescence counterscreen, microsphere flow cytometry; hits give high values | fluorescence intensity (concentration not given with the values) | actives 3.1% (n = 360,000) | AID 624483; in the data active = fluorescence intensity above about 16000; inconclusive = no clear call, values can overlap the other calls
BoNT-A LC inh2: BoNT/A light chain protease inhibitors, primary screen, biochemical, flow cytometry, MLPCN library | Botulinum neurotoxin type A light chain protease (Clostridium botulinum A str. ATCC 3502) | multiplex microsphere protease substrate cleavage | inhibition, % at 10 µM | actives 0.17% (n = 360,000) | AID 588499, 2011; note: plate controls were buffer without enzyme for full effect and enzyme alone for no effect
Anthrax LF inh2: Bacillus anthracis LF protease inhibitors, primary screen, biochemical, multiplex microsphere, MLPCN library | Lethal factor (Bacillus anthracis), P15917 | multiplex microsphere protease cleavage assay | inhibition, % at 10 µM | actives 0.12% (n = 360,000) | AID 588501, 2011; note: plate controls were buffer without enzyme for full effect and enzyme alone for no effect
Target sequence (P15917 whole entry, looked up): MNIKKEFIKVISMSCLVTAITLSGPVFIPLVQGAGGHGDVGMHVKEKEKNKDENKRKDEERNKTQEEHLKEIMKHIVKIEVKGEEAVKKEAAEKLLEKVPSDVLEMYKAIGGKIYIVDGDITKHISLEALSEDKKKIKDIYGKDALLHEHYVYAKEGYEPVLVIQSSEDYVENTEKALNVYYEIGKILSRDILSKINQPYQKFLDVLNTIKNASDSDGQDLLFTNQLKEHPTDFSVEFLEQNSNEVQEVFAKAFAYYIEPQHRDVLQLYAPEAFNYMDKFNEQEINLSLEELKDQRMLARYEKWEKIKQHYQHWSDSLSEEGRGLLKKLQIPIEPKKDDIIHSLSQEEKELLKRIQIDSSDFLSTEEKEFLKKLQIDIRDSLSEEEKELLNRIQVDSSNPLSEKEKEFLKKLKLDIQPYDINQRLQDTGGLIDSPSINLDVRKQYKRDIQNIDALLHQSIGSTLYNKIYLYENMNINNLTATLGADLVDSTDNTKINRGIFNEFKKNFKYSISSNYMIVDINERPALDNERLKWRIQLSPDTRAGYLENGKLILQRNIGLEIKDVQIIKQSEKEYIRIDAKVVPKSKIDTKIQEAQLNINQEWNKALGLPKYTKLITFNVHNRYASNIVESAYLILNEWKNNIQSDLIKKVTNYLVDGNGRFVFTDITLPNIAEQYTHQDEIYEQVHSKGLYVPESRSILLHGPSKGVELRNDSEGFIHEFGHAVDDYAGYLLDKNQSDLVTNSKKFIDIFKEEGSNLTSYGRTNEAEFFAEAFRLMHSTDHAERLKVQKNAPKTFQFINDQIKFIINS
Numbers without * were called inactive; ? = inconclusive; / = no result given; ! = a repeat was not active. Cut-off read from the data, not from the text of the source, unless noted: active = inhibition above about 30%; inconclusive = no clear call, values can overlap the other calls; inactive = below that.

SMILES	BoNT-F LC inh	PriA SSB inh	Bead autofluor	BoNT-A LC inh2	Anthrax LF inh2
N#Cc1ccc2ccn(CC(=O)NC3CCCCCC3)c2c1	0	-12	21036*	-1	-1
CC(C(=O)N1CCC(C(N)=O)CC1)N(c1ccc(Oc2ccccc2)cc1)S(C)(=O)=O (stereo not given)	1	-14	20200*	1	0
O=C(CSc1ncc(-c2ccccc2)n1-c1ccccc1)NCc1ccco1	-12	52*	8045	-2	-5
Cc1cc(C)c(C(N)=O)c(NC(=O)Nc2ccccc2)n1	1	2	22860*	0	-4
Nc1cc(-c2cccs2)nn1C1CCS(=O)(=O)C1 (stereo not given)	/	22	/	/	/
CSc1cccc(NC(=O)Cn2nc3c(N4CCC[C@H](C)C4)nccn3c2=O)c1	/	23	/	/	/
Cc1nc(SCC(=O)c2ccc(F)cc2)n[nH]1	2	-4	21307*	1	0
Cc1ccccc1N1CCN(c2ncnc3scc(-c4cccs4)c23)CC1	0	4	21408*	2	-10
Cc1ccc(NC(=O)CSc2nc(=O)cc(N)n2-c2ccccc2)cc1	-2	3	4224	0	1
Cn1c(=O)c2[nH]c(SCc3cccc(Cl)c3)nc2n(C)c1=O	/	4	/	/	/
COc1ccccc1-n1nnc(C(=O)NCCCn2cccn2)c1-c1ccccn1	/	-11	/	/	/
CCOc1cccc(N2C(=O)CC(=O)NC2=O)c1	1	-6	4775	0	1
COc1ccc(/C(O)=C2\C(=O)C(=O)N(c3cc(C)on3)C2c2cccc(OC)c2OC)cc1C (stereo not given)	-21	/	3949	0	0
Cc1ccc(C)c(CSc2nnc(-c3cccnc3)o2)c1	-2	-17	24006*	?	-3
N#Cc1nccnc1N1CCC(CNC(=O)C(=O)Nc2ccc(C(F)(F)F)cc2)CC1	/	-21	/	/	/
COc1ccc(/C=C/C(=O)OC(C)CN2CCOCC2)cc1 (stereo not given)	-5	-13	17262*	-2	0
N#C/C(C(=O)c1ccccc1)=C1/CCCN1	-1	/	23223*	-2	-3
O=C(COc1ccc2ccccc2c1)N[C@@H](C(=O)O)c1ccc(O)cc1	-7	40*	3907	-2	-8
O=C(CSc1ccc(S(=O)(=O)c2cccc(F)c2)nn1)N1CCN(c2ccccc2)CC1	/	3	/	/	/
CSc1cnn(-c2ccccc2)c(=O)c1SC	-1	-3	16177*	-1	-9
CN(C)CCCN(C(=O)c1ccc(C(=O)c2ccccc2)cc1)c1nc2ccc(F)cc2s1	-8	17	6115	-1	-2
O=C(C1COc2ccccc2O1)N(Cc1ccccn1)c1nc2c(F)cc(F)cc2s1 (stereo not given)	/	-2	/	/	/
Cc1ccc(OC(=O)c2ccc(N3CCOCC3)c([N+](=O)[O-])c2)cc1	3	36	19491*	3	-5
COc1cccc(C(=O)N2CCCc3ccccc32)c1	-11	-13	17528*	-3	-2
CC(C)NC(=O)/C=C/C(=O)O	4	3	4027	0	-5
SMILES	BoNT-F LC inh	PriA SSB inh	Bead autofluor	BoNT-A LC inh2	Anthrax LF inh2
CCCc1sc(NN=Cc2ccccn2)nc1-c1ccc(F)cc1	/	41*	/	/	/
O=c1c2ccccc2nc(CN2CCCCCC2)n1-c1ccc(F)cc1	-7	2	24642*	3	0
CCC(C)Sc1ccc(-c2nc3cc(C)ccn3c2NC2CCCCC2)cc1 (stereo not given)	18	17	20914*!	-5	-8
O=C(Nc1nc(-c2ccccn2)cs1)NC1CCCC1	/	130*	/	/	/
Cc1ccc(C(=O)N2C3C=CCC2CC3)cc1F (stereo not given)	/	-6	/	/	/
O=C(Nc1nnc2n1CCS2)c1ccc(Cl)cc1Cl	/	6	/	/	/
CN(C)S(=O)(=O)c1ccc(C(=O)NCCN2CCN(c3ccccc3F)CC2)cc1	/	-12	/	/	/
c1ccc(CSc2n[nH]c(-c3ccccn3)n2)cc1	/	59*	/	/	/
Cc1ccc2c(c1)N(CCC(=O)NCc1ccco1)C(=O)CO2	-5	-1	22695*	-2	-1
Cc1cc(OCC(=O)OC(C)(C)C)c2c3c(c(=O)oc2c1)CCC3	3	-19	6977	0	11
O=C(CCN1C(=O)c2ccccc2C1=O)CN1CCC(Cn2c(C(F)(F)F)nc3ccccc32)CC1	/	-6	/	/	/
